Values joined by “and” are separate entries in the source; they are usually repeats but may differ in a detail not shown here. Equal entries are not always repeated. Records with an inconclusive call do not appear. Where a structure was tested more than once in an assay, its records may differ in their call. Active and inactive are the calls of the source. Unless noted, the call rests on the fitted dose curve; in most records, active means well fitted curve in the direction sought with a large enough effect; inconclusive means small, poorly fitted or top-dose-only effect, or another doubt; inactive means no such curve, though single readings can be large; an effect the other way counts as inactive or inconclusive.

Test [1] is described as follows: qHTS assay for environmental chemicals that activate the Aryl hydrocarbon Receptor (AhR) signaling pathway (AID 651777). Further: % of control where 0% means no effect; nearly all actives have a fitted effect of over 15% in size. Conditions: 1A2-DRE human hepatoma cells, luciferase, 24 h; activation: stronger effect = higher value. The essentials: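 Human hepatoma 1A2-DRE cells stably carrying a DRE/CYP1A2 promoter–luciferase reporter, 1,200 cells/well, exposed to compound 24 hr at 37 C. Luciferase read by One-Glo luminescence after 30 min at room temperature; increased signal marks AhR activation.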
(In general: In qHTS, concentration-response curves come from the screen itself.)

In test [2] the target is Peroxisome proliferator-activated receptor alpha (Homo sapiens) (UniProt Q07869). Nature of the test: qHTS assay for small molecule agonists of the peroxisome proliferator-activated receptor alpha (PPARalpha) signaling pathway (AID 651778). Further: % of control where 0% means no effect. Conditions: PathHunter PPARalpha complementation, chemiluminescence, 6 h; max response: stronger effect = higher value. Put shortly:
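Enzyme-fragment complementation assay in which ligand-bound PPARalpha translocates and forms an active enzyme that generates chemiluminescence. Cells were plated overnight, exposed to compound for 6 hr at 37 C, and then given detection reagent for 60 min at room temperature.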

Test [3] addresses Tyrosine-protein kinase Yes (Homo sapiens) (UniProt P07947). Nature of the test: qHTS for small molecule inhibitors of Yes1 kinase: Primary Screen (AID 686947).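 Further: plate controls were DMSO with enzyme for no effect and no-enzyme DMSO wells for full effect; nearly all actives have a fitted effect of over 60% in size.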 The essentials:
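ADP-Glo luminescence readout; final 4 nM Yes1, 0.1 mM ATP, 0.3 mg/mL poly(E4Y), Tris pH 7.5, MgCl2, DTT, Brij-35. 20 min compound preincubation, 60 min reaction at RT. Normalized to DMSO wells with and without enzyme.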

Test [4] can be described thus: qHTS for small molecule inhibitors of Yes1 kinase: Counter Assay (AID 686950).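 Further: no kinase present so only ADP-Glo detection of a fixed ADP amount is tested; luminescence from ADP-Glo reporting ADP in a fixed ATP and ADP mixture; 0% = DMSO wells with ATP plus ADP and -100% = ATP-only wells without ADP.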 Put shortly:
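Enzyme-free detection counter-screen: compounds preincubated 20 min in buffer, then 0.08 mM ATP plus 0.02 mM ADP added for 60 min at room temperature; ADP-Glo luminescence. Buffer 50 mM Tris pH 7.5, 10 mM MgCl2, 150 mM NaCl; normalized to ATP+ADP and ATP-only controls.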

Test [5] can be described thus: qHTS assay for small molecule agonists of the antioxidant response element (ARE) signaling pathway measured by Nrf2-dependant transcriptional activity (AID 720636; active means well fitted curve in the direction sought with a large enough effect in the repeat runs; an effect the other way counts as inactive or inconclusive; further: % of control where 0% means no effect). Put shortly: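 ARE-luc HepG2 cells carrying an Nrf2-responsive luciferase reporter, in medium with 1% dialyzed FBS, exposed to compound for 16 hr at 37 C, 5% CO2. Luminescence read 30 min after ONE-Glo addition.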

Test [6] can be described thus: qHTS assay for small molecule antagonists of the retinoid-related orphan receptor gamma (ROR-gamma) signaling pathway - cell viability counter screen (AID 720652; active means well fitted curve in the direction sought with a large enough effect in the repeat runs; an effect the other way counts as inactive or inconclusive;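 further: compound exposure lasted 16 hr before ATP read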; further: potency means the concentration at half of the fitted maximal effect). Put shortly: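 Counter screen in CHO cells carrying TET-inducible ROR-gamma and an ROR response element-luciferase reporter; cells plated 5 hr, compound pinned, doxycycline added, then 16 hr at 37 C. Viability read as intracellular ATP by CellTiter-Glo luminescence.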

Test [7] in a line: qHTS Assay for Identifying Gametocytocidal Compounds (AID 743244). Further: potency means the concentration at half of the fitted maximal effect.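 On max response: on the % scale 0 is the no-effect control and ±100 the full control effect; actives lower the fluorescent signal which means gametocytes are killed.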 Conditions: P. falciparum 3D7 stage III-V gametocytes, alamarBlue, 72 h; max response: stronger effect = lower value. The essentials: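 Using 20,000 stage III–V 3D7 gametocytes per well, compounds were incubated 72 h under 37 °C/5% CO2. Viability was then assessed by 24 h alamarBlue reduction, measured fluorometrically at 525/598 nm.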

Test [8] can be described thus: qHTS assay for cell viability of the p53RE-bla HCT-116 cell line (AID 743292). Further: on the % scale 0 is the no-effect control and ±100 the full control effect; nearly all actives have a fitted effect of over 55% in size. Put shortly:
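CellSensor p53RE-bla HCT-116 cells (4,000/well) pre-incubated 5 h at 37 C, then exposed to compounds in DMSO for 16 h at 37 C. Viability read as ATP content by CellTiter-Glo luminescence after 30 min at room temperature.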

Test [9] is described as follows: qHTS profiling for inhibitors of Plasmodium falciparum (3D7) proliferation (AID 743322).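 Further: infected erythrocytes exposed to compound for 72 h before lysis; 100% = DMSO vehicle wells and 0% = 0.29 µM artemisinin.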 The note with it: P. falciparum 3D7 proliferation; at 28.7 µM (top of the series) unless noted. The essentials:
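Erythrocytes infected with P. falciparum (0.3% parasitemia, 2.5% hematocrit) incubated with compounds 72 h at 37 C, 5% CO2. Lysis with saponin/Triton buffer containing SYBR Green I, overnight at room temperature in the dark; DNA fluorescence (485/535 nm) normalised to 0.29 uM artemisinin and DMSO.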

Test [10] addresses Tumor necrosis factor (Homo sapiens) (UniProt P01375). Nature of the test: qHTS assay to identify small molecules that stimulate Tumor Necrosis Factor-alpha (TNF-alpha) secretion (AID 651757; active means well fitted curve in the direction sought with a large enough effect in the signal ratio; the % refers to the signal ratio; further: 0% is about no effect). The essentials:
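THP-1 cells were exposed to compounds for 17 hrs at 37 C, after which secreted TNF-alpha was measured by homogeneous HTRF (TR-FRET) using cryptate- and XL665-labeled anti-TNF-alpha antibodies, read after 3 hr at room temperature.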

The nature of test [11]: qHTS assay to identify small molecules that stimulate interleukin-8 (IL-8) secretion (AID 651758; active means well fitted activation curve with a large enough effect in the signal ratio; the % refers to the signal ratio; further: 0% is about no effect). Put shortly: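 THP-1 cells (2000/well) exposed to compound 16 h at 37 C; secreted IL-8 then detected by HTRF with cryptate- and XL665-labelled anti-IL-8 antibody pair after 1-3 h at room temperature.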
Test [12] concerns the target Nuclear receptor ROR-gamma (Homo sapiens) (UniProt P51449). Nature of the test: qHTS assay for small molecule antagonists of the retinoid-related orphan receptor gamma (ROR-gamma) signaling pathway (AID 651802). Further: potency means the concentration at half of the fitted maximal effect; nearly all actives have a fitted effect of over 60% in size. Put shortly: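 CHO cells carrying TET-inducible ROR-gamma and an ROR response element–luciferase reporter were exposed to compound, then induced with doxycycline. After 16hr at 37C, luminescence was read; lower signal indicates antagonism.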

Test [13] can be described thus: qHTS assay for small molecule agonists of the antioxidant response element (ARE) signaling pathway measured by Nrf2-dependant transcriptional activity - cell viability counter screen (AID 720653; active means well fitted curve in the direction sought with a large enough effect in the repeat runs; an effect the other way counts as inactive or inconclusive; further: on the % scale 0 is the no-effect control and ±100 the full control effect). The note with it: ARE-bla HepG2 viability, CellTiter-Glo ATP luminescence, 16 h; stronger effect = lower value. Put shortly: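 ARE-bla HepG2 cells treated with compounds for 16 h at 37C; this counter screen measures viability as intracellular ATP by CellTiter-Glo luminescence after 30 min at room temperature.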

Test [14] can be described thus: qHTS assay for cell viability of HEK293 cells (AID 743288). Further: on the % scale 0 is the no-effect control and ±100 the full control effect; nearly all actives have a fitted effect of over 50% in size. Conditions: ATP luminescence (CellTiter-Glo), 18 h, stronger effect = lower value. The essentials: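 Parental HEK293 cells, 2,000 per well, preincubated at least 5 h at 37 C, then exposed to compounds in DMSO for 18 h at 37 C. Viability by CellTiter-Glo ATP luminescence after 30 min at room temperature.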
A short description of test [15]: qHTS for compounds that reverse cellular toxicity of Amyloid beta (A-beta) peptide in yeast: LOPAC Validation Assay (AID 720559).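 Further: plate controls were DMSO for no effect and equimolar ferric chloride plus clioquinol rescue for full effect.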 The essentials: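 Yeast expressing toxic A-beta grown with pinned compounds at 30 C for 48 hr. Growth measured as absorbance at 600 nm; data normalized to DMSO and to an equimolar FeCl3/clioquinol mixture as positive control.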
Test [16] in a line: qHTS for Activators of Parkin Expression: LOPAC Validation Assay (NLuc Reporter) (AID 720572;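 further: 0% = DMSO and 100% = positive control compound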). The essentials: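 Neuronal cells with a Parkin promoter-driven FLuc/NLuc coincidence reporter were treated 24 h at 37 C in 7-point dose response (LOPAC). NLuc luminescence read after FLuc; signals normalized to DMSO and positive control (100%).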
Test [17] can be described thus: qHTS for Activators of Parkin Expression: LOPAC Validation Assay (FLuc Reporter) (AID 720573;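 further: 0% = DMSO and 100% = positive control compounds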). Put shortly:
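Neuronal cell line stably expressing FLuc/NLuc coincidence reporter under the Parkin promoter, 1,500 cells/well, dosed 24 h after seeding in 7-point series for 24 h at 37 C. FLuc luminescence read; normalized to DMSO and positive control (100%).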

For test [18], the target named is T1, Hexokinase-4 (Homo sapiens) + Glucokinase regulatory protein (Homo sapiens) (UniProt P35557+Q14397). Nature of the test: qHTS assay for inhibitors of recombinant human GCK-GKRP interaction: Diaphorase-coupled assay (AID 743205). The essentials:
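Compounds pre-incubated 20 min with substrate, then 10 nM GST-GCK with 10 nM FLAG-GKRP added. GCK activity coupled via G6PDH and diaphorase to resorufin (5 mM glucose, 0.4 mM ATP, 0.15 mM NADP+, pH 7.6), read kinetically over 30 minutes at Ex 525/Em 590 nm.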

In test [19] the target is T1, Hexokinase-4 (Homo sapiens) + Glucokinase regulatory protein (Homo sapiens). Nature of the test: qHTS assay for inhibitors of recombinant human GCK-GKRP interaction: ADP-Glo assay (AID 743206).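 Further: plate controls were DMSO plus enzyme for no effect and no enzyme for full effect.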 Put shortly: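 GST-GCK and FLAG-GKRP (15 nM each in the dispensed mix, with 2 uM S6P) react with 0.4 mM ATP and 5 mM glucose (final) in Hepes pH 7.6 for 60 min at room temperature. ADP is measured by ADP-Glo luminescence.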

For test [20] the target is unchanged. Nature of the test: qHTS assay for inhibitors of recombinant human GCK-GKRP interaction: HTRF assay (AID 743207).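 Further: 0% = DMSO with GCK present and -100% = DMSO wells lacking GCK.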 The essentials: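 HTRF binding of 5 nM GST-GCK and 5 nM FLAG-GKRP with 2 uM S6P in pH 7.1 Hepes buffer (MgCl2, KCl, DTT, Tween 20, BSA). Anti-FLAG XL665 and anti-GST donor added, 60 min at room temperature; 665/615 nm read, normalized to with- and without-GCK controls.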

Sequence of Peroxisome proliferator-activated receptor alpha (Homo sapiens) (Q07869 whole entry, looked up, the tested form may be a part): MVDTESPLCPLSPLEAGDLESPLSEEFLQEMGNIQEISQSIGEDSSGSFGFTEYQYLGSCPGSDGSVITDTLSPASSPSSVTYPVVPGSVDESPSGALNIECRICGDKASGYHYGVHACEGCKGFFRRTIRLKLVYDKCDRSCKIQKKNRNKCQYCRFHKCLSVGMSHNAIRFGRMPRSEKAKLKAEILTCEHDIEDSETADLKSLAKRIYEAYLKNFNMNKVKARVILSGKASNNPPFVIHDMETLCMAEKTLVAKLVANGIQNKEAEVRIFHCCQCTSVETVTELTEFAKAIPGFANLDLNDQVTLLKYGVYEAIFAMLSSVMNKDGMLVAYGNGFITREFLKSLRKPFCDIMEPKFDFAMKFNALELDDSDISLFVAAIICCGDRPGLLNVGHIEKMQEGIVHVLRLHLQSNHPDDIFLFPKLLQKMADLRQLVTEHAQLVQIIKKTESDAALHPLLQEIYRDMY
Sequence of Tumor necrosis factor (Homo sapiens) (P01375 whole entry, looked up): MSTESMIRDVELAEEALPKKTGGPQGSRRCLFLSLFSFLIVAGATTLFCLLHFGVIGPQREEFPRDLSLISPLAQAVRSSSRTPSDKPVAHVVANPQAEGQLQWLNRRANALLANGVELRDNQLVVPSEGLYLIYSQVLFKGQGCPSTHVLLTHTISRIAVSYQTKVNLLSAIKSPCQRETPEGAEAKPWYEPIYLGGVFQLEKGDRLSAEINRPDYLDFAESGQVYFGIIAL
T1 sequence (P35557 whole entry, looked up): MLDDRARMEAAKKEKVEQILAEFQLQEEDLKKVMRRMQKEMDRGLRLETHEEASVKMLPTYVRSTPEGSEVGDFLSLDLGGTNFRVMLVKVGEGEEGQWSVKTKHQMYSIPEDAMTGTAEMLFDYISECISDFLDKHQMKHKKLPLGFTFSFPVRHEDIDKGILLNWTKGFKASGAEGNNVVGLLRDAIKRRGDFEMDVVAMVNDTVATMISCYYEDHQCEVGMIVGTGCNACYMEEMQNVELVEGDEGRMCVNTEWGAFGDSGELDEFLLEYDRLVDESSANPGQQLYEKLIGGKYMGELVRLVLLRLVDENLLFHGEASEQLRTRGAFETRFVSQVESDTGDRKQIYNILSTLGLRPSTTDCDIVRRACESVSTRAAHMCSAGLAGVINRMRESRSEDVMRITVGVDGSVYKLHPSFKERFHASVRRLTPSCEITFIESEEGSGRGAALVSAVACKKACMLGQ
T1 sequence (Q14397 whole entry, looked up): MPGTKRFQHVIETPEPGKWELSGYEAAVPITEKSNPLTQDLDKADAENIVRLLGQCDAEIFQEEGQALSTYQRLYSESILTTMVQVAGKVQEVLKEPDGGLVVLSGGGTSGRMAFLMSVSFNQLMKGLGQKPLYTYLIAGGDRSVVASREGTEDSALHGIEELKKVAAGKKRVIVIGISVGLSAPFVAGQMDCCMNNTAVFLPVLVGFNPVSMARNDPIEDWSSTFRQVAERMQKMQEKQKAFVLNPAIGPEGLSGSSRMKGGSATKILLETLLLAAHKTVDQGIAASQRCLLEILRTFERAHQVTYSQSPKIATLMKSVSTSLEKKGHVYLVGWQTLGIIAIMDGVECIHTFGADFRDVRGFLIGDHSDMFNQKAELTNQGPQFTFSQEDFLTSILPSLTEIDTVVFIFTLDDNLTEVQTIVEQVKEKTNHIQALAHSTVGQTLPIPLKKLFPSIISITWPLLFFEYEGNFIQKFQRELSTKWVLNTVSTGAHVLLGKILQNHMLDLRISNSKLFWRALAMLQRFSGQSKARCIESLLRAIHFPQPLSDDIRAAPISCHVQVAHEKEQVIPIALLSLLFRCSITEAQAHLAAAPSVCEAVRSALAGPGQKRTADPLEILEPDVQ
Sequence of Nuclear receptor ROR-gamma (Homo sapiens) (P51449 whole entry, looked up): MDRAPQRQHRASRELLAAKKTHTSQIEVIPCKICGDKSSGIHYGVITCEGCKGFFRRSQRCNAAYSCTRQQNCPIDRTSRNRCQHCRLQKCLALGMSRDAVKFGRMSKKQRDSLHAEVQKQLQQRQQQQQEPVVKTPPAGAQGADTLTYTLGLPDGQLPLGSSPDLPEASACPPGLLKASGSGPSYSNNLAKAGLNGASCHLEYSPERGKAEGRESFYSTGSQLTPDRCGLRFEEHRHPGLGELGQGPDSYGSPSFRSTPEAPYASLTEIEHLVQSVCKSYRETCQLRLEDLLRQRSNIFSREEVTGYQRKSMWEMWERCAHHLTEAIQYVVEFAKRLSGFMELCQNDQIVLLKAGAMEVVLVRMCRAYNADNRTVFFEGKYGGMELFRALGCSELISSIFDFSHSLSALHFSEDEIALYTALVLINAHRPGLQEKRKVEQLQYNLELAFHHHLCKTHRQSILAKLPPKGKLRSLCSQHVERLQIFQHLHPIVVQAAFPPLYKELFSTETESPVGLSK
Sequence of Tyrosine-protein kinase Yes (Homo sapiens) (P07947 whole entry, looked up): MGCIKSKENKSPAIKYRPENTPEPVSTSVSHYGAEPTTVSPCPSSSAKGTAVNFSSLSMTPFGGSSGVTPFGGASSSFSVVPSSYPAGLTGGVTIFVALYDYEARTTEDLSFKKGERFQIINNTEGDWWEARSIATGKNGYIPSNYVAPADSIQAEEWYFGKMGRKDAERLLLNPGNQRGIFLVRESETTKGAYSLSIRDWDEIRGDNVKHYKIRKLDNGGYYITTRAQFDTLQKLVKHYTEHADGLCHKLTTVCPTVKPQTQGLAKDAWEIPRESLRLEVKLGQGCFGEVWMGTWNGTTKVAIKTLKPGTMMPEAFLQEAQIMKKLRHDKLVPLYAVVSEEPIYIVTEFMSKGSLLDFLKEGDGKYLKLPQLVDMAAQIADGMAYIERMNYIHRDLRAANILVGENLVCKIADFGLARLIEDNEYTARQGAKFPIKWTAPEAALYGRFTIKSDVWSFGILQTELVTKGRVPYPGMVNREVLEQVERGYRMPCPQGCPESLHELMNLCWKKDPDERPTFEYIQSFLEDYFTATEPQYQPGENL

Consider `COc1cccc2c1C(=O)c1c(O)c3c(c(O)c1C2=O)C[C@@](O)(C(=O)CO)C[C@@H]3O[C@H]1C[C@H](N)[C@H](O)[C@H](C)O1`, for which the activation in test [1] is 1.88% (inactive). Besides, the max response in test [2] is -6.93% (inactive) and -6.66% (inactive); in test [7], -8.37% (inactive). Moreover, the call in [3], in test [4] and in [8] was inactive. In addition, the Potency entry in [5] was “inactive”. Further, the Potency in test [6] is 23.7 µM (active); in test [7] it was 526 nM (active) and 2.82 µM (active). For the same compound, the remaining parasite growth % (stronger effect = lower value) in [9] is -4.76%.

Turning to `O=C1OC(c2ccc(O)cc2)(c2ccc(O)cc2)c2ccccc21`, the call in [10] and in test [8] was inactive. For the same compound, the Potency entry in [11], in test [5] and in [6] was “inactive” throughout. For the same compound, the max response was -2.04% (inactive) and -2.85% (inactive) in [2]; 4.44% (inactive) and -20.6% (inactive) in test [13]; 7.07% (inactive) in test [7]; -1.91% (inactive) and -6.06% (inactive) in test [14]. In test [12], the Potency is 66.8 µM (active).

On to `C[C@]12CC[C@@H]3c4ccc(O)cc4CC[C@H]3[C@@H]1CC[C@@H]2O`, for which the call in test [10], in test [15], in test [16], in test [17], in test [18] and in test [19] was inactive. In addition, the result in [20] and in test [8] was inactive. Further, the activation in test [1] is 1.98% (inactive). The max response in [2] is 0.86% (inactive); in [13], -2.14% (inactive); in test [7], 23.5% (inactive) and 41.3% (inactive); in test [14], -9.32% (inactive). Moreover, the Potency in [12] was 33.5 µM (active). Further, the Potency result in [5] was “inactive”.

With `CC(C)(Oc1ccc(Cl)cc1)C(=O)O`, the activation in [1] was -2.05% (inactive). The max response in [2] is 8.18% (inactive); in test [13], 10.5% (inactive); in test [7], 6.9% (inactive); in [14], -4.41% (inactive). The Potency result in test [5] was “inactive”. In addition, in test [8], the result was inactive.

`O=C(O)CCCCC(=O)O`: the compound was classed as inactive in test [10] and in test [8]. In addition, the Potency entry in test [11], in [5] and in [6] was “inactive” each time. In addition, the activation in test [1] is 0.177% (inactive). In addition, the max response in test [2] is -5.15% (inactive); in test [13] it was 6.35% (inactive); in test [7], -5.63% (inactive); in test [14] it was 0.134% (inactive).

The values above are taken from PubChem BioAssay (NCATS).
